Assay outcomes (PubChem)
Most compounds without a hit are left out; they make up all but 2.9% or so of the library.
PME-1 inh: PME-1 (human) inhibition; Q9Y570; recombinant PME-1, FP-Rh probe fluorescence polarization; actives 0.53% (n = 320,000); inhibition, % at 5.9 µM;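 active = inhibition above the campaign mean of all compounds plus 3 SD, cut at about 26% in these data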;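 also: competitive labeling of PME-1 active site by serine hydrolase directed probe; 0% = PME-1 with DMSO and 100% = wells lacking PME-1 enzyme; inhibitors block probe labeling so polarization falls and inhibition rises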
PAFAH1B3 inh: blocks human PAF acetylhydrolase 1B catalytic subunit 3 | inhibition, % at 3.39 µM | recombinant PAFAH1B3, FP-rhodamine probe, fluorescence polarization | actives 0.28% (n = 340,000) | Q15102;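 active = inhibition above the screen-wide average of all tested compounds plus 3 SD, cut at about 25% in these data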;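 also: 0% = enzyme with DMSO only and 100% = wells lacking PAFAH1B3 protein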
PAFAH2 inh: PAFAH2 (human) inhibition; Q99487; inhibition, % at 3.39 µM; AID 492956; actives 0.99% (n = 340,000); recombinant PAFAH2, FP-rhodamine activity probe, fluorescence polarization;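 active = inhibition above the mean over all tested compounds plus 3 SD, cut at about 30% in these data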;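 also: inhibitors block probe labeling of enzyme so polarization drops; 0% = enzyme with DMSO and 100% = wells lacking PAFAH2 protein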
pPAFAH FP inh: inhibitors of human plasma PAF acetylhydrolase (pPAFAH); AID 463082; Q13093; recombinant pPAFAH, FP-rhodamine probe fluorescence polarization; actives 1.5% (n = 330,000); inhibition, % at 3.39 µM;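 active = inhibition above the mean inhibition across the screen plus 3 SD, cut at about 25% in these data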;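 also: inhibitors block binding of the rhodamine activity-based probe so polarization drops; 0% = enzyme with DMSO and 100% = wells lacking pPAFAH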
Target sequence (Q13093 whole entry, looked up): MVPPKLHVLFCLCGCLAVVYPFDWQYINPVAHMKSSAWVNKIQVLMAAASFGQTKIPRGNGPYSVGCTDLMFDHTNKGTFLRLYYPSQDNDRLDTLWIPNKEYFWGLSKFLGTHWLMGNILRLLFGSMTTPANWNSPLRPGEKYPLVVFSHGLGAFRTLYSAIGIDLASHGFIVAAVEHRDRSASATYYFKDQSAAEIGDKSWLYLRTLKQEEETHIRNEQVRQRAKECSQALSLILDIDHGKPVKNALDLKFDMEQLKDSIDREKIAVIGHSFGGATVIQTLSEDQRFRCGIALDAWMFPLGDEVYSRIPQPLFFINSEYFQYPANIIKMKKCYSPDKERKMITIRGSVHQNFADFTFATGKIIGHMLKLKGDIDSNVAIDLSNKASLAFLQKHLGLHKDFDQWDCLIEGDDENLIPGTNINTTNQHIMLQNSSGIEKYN
PAFAH1B2 inh: PAFAH1B2 (human) inhibition; P68402; recombinant PAFAH1B2, FP-rhodamine activity probe, fluorescence polarization; inhibition, % at 3.39 µM; actives 1.2% (n = 340,000);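 active = inhibition above the mean of all tested compounds plus 3 SD, cut at about 24% in these data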;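 also: 0% = enzyme with DMSO and 100% = wells lacking PAFAH1B2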
Target sequence (P68402 whole entry, looked up): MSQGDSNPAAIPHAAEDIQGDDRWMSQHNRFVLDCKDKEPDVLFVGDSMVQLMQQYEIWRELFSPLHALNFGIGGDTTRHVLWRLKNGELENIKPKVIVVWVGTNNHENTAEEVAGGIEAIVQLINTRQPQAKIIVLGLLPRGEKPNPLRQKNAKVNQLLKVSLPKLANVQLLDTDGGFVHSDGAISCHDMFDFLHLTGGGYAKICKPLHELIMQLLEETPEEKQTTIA
Fam108B inh: blocks mouse Fam108B hydrolase in RBBP9 counter-screen | recombinant Fam108B, FP-Rh probe fluorescence polarization | inhibition, % at 9.51 µM | actives 0.33% (n = 300,000);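 active = inhibition above the screen mean inhibition plus 3 SD, computed separately per campaign, cut at about 18% in these data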;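 also: inhibitors lower polarization as less probe binds the enzyme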
Active calls of the source: *; · = not tested or not shown.

SMILES | PME-1 inh | PAFAH1B3 inh | PAFAH2 inh | pPAFAH FP inh | PAFAH1B2 inh | Fam108B inh
Cc1ccc(C2Nc3ccc4ccccc4c3C3=C2C(=O)CC(C)(C)C3)o1 (stereo not given) | -1 | 11 | -5 | 11 | 3 | 6
O=S(=O)(Nc1cccc(-n2cnnn2)c1)c1cc(Br)ccc1Br | 9 | 9 | 1 | 5 | 13 | -2
O=C(O)c1ccc2nc(-c3ccco3)c(-c3ccco3)nc2c1 | · | 52* | 40* | · | 24* | ·
CCC(=O)NC(c1cccs1)c1cc(Cl)c2cccnc2c1O (stereo not given) | 2 | 12 | -3 | 34* | 7 | 4
Cc1ccc(SCC(=O)NCC(C)C)cc1 | 2 | 1 | 4 | -3 | 15 | 3
CC(C)c1ccc2[nH]c(O)c(N=NC(=O)c3cccc(S(=O)(=O)N4CCCCC4)c3)c2c1 | 53* | -2 | -1 | 5 | -2 | 8
CC(C)c1ccc(N2C(=O)CC(Sc3nc4ccccc4o3)C2=O)cc1 (stereo not given) | -1 | 10 | -8 | 5 | 26* | 4
Cc1cc2n(n1)C(c1ccc(N(C)C)cc1)Nc1ccccc1-2 (stereo not given) | 15 | 10 | 5 | 26* | 7 | 5
CC1CCCCC1NC(=O)c1ccc(S(=O)(=O)N2CCCC2)cc1 (stereo not given) | -3 | 8 | -2 | 3 | 2 | 1
O=C(COc1cccc(Br)c1)Nc1ccc(N2CCOCC2)cc1N1CCOCC1 | 10 | 7 | 13 | 9 | 2 | ·
Cc1cccnc1NC(=O)c1cccc(S(=O)(=O)N2CCCc3ccccc32)c1 | 3 | 2 | 1 | 0 | 29* | 2
CC1CCN(C(=O)COC(=O)c2ccc([N+](=O)[O-])o2)CC1 | · | 12 | 0 | 28* | 7 | ·
CC(=O)Nc1ccc(N(C(=O)CNC(=O)c2ccco2)C(C(=O)NCc2ccco2)c2ccccc2F)cc1 (stereo not given) | 3 | -2 | 3 | 7 | 2 | 2
Cc1nc(CS(=O)(=O)c2ccc(Cl)cc2)sc1C(=O)O | 3 | 7 | 21 | -4 | 25* | 3
CC(C)CN(C(=O)c1ccc(N2CCCC2=O)cc1)c1c(N)n(Cc2ccccc2)c(=O)[nH]c1=O | 4 | 11 | 5 | -4 | 2 | ·
O=C1CC(c2ccccc2)(c2ccccc2)c2ccccc21 | · | -1 | 4 | · | 1 | ·
COc1ccc(NC(=O)COC(=O)CCC2CCCCC2)cc1 | · | 4 | 32* | 32* | 12 | ·
O=c1cc(-c2ccc(O)c(O)c2)oc2cc(O[C@@H]3O[C@H](CO)[C@@H](O)[C@H](O)[C@H]3O)cc(O)c12 | · | 67* | 52* | 15 | 67* | ·
O=C(Cn1nc(Cc2cccnc2)c2ccccc2c1=O)Nc1ccccc1F | -5 | 1 | 1 | 25* | 1 | -1
O=C(CN1CCOCC1)Nc1ccc([N+](=O)[O-])cc1 | 2 | 3 | 8 | 1 | 0 | 0
Cc1ccccc1C(=O)NCC(=O)NC1CC1 | · | 6 | 13 | 1 | 2 | ·
CC(=O)c1cnc(N(C)C)s1 | -2 | 7 | 9 | -2 | 5 | 3
OCCCNC(=S)Nc1ccc2nc(-c3ccccn3)c(-c3ccccn3)nc2c1 | -4 | -4 | -6 | 6 | 5 | -3
CCN(C(=O)COc1cc(=O)n(CC)c2ccccc12)c1cccc(Cl)c1 | 4 | 1 | 15 | 27* | 6 | 4
CC(C)NOC(=O)c1ccc(Cl)cc1 | -3 | 2 | 4 | -4 | 3 | 6
SMILES | PME-1 inh | PAFAH1B3 inh | PAFAH2 inh | pPAFAH FP inh | PAFAH1B2 inh | Fam108B inh
Cc1cc(OCC(=O)Nc2ccc(N3CCCC3)cc2)cc(C)c1Cl | -4 | 0 | 6 | 26* | -2 | 3
Cc1ccc(NC(=O)CCS(=O)(=O)c2ccccc2)cc1S(=O)(=O)N1CCOCC1 | 3 | 1 | -5 | 1 | 3 | 4
Cc1ccc(SCc2[nH]nc3c2C2(CCSCC2)C(C#N)=C(N)O3)cc1 | 9 | -6 | 1 | 2 | 38* | 2
O=c1c2c(O)cc(O)cc2oc2c(O)ccc(O[C@H]3O[C@@H](CO)[C@H](O)[C@@H](O)[C@@H]3O)c12 | · | 12 | 0 | 7 | 8 | ·
S=C(NCCc1ccc(Cl)cc1)NC1CC1 | 7 | 2 | 0 | 2 | 42* | 0
O=C(CSc1nnc2ccccn12)Nc1ccc(S(=O)(=O)N2CCOCC2)cc1 | 2 | 2 | 2 | 6 | 2 | 1
Cc1ccc(C)n1-c1cc([N+](=O)[O-])ccc1-n1ccnc1 | -4 | · | · | 1 | · | -4
O=C1N/C(=N/NC(=O)c2cccc3ccccc23)S/C1=C\c1ccccc1OCc1ccccc1 | · | 26* | 10 | · | 14 | ·
COc1ccccc1N(Cc1ccccc1)S(=O)(=O)c1cccc(C(=O)O)c1 | 0 | 8 | -2 | 34* | 7 | 1
COCCCNc1nc2c(-c3ccc(Cl)cc3)nnn2c2ccccc12 | 0 | 0 | 2 | -3 | 2 | 1
Oc1[nH]c2ccccc2c1C=Nc1ccc2c(c1)OCO2 | 31* | 6 | 5 | 6 | 3 | 2
O=C(Cc1ccc2c(c1)OCCO2)c1c(O)cc(O)cc1O | -6 | 5 | 4 | 11 | 8 | 3
O=C(Oc1cccc2c(O)cccc12)c1ccccc1 | 9 | 10 | 2 | 8 | 4 | 8
COc1ccc(-n2cc(CNC3CCC(O)CC3)c(-c3cccc(F)c3)n2)cc1 (stereo not given) | -6 | 4 | -3 | 4 | 4 | -4
CCn1c(=O)c2c(n3cnnc13)-c1ccccc1CC21CCCCC1 | 4 | 7 | 0 | 4 | 26* | 3
CC[C@H](C)Cc1cn([C@@H](CCCN=C(NC(=O)OC(C)(C)C)NC(=O)OC(C)(C)C)C(=O)NCCCCCCCCCCC(=O)N2CCN(C(=O)OC(C)(C)C)CC2)nn1 | 5 | 27* | 4 | 9 | 12 | 1
Cc1ccc(NC(=O)OCCN2CCN(S(=O)(=O)c3ccc(C)cc3)CCC2=O)cc1 | 6 | 9 | 3 | 11 | 29* | 0
Cc1cccc(C(C)C)c1NC(=O)COC(=O)CNS(=O)(=O)c1ccccc1 | 2 | 5 | 6 | 15 | 3 | -2
Cc1ccccc1/C=N/Nc1ccnc2cc(Cl)ccc12 | 11 | 21 | 4 | 4 | 6 | 4
CSCCC(NC(=O)/C(=C/c1ccc(F)cc1)NC(C)=O)C(=O)O (stereo not given) | 3 | 4 | 1 | 1 | 0 | 2
CC(=O)c1sc(NC(=O)C2CCN(C(=O)c3ccc(F)cc3)CC2)nc1-c1ccccc1 | 12 | 3 | 3 | 7 | 3 | 0
COc1ccc2c(c1)C(c1ccccc1)NC(=O)C2 (stereo not given) | 0 | 7 | -2 | -6 | 1 | -1
O=C(/C=C/c1ccco1)N(c1ccccn1)c1ccccn1 | -10 | 10 | 23 | 33* | 7 | 3
